Compounds with a hit are over-represented: about 2.6% of the library has one in this group of screens.
eIF4H inh = inhibitors of RNA binding by human eIF4H. eIF4H fluorescence polarization binding assay. inhibition, % at 35 µM. AID 2012. actives 0.94% (n = 290,000). Q15056;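 further: calls also rest on retests at 20 µM and on dose response follow-up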
APOBEC3G inh = inhibitors of human APOBEC3G DNA deaminase. AID 493012. recombinant A3G, ssDNA deamination FAM/TAMRA fluorescence. Q9HC16. inhibition, % at 20 µM. actives 0.28% (n = 330,000);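 active means inhibition of at least 40% at 20 µM, with no more than 30% in the related APOBEC3A deaminase screen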
Target sequence (Q9HC16 whole entry, looked up): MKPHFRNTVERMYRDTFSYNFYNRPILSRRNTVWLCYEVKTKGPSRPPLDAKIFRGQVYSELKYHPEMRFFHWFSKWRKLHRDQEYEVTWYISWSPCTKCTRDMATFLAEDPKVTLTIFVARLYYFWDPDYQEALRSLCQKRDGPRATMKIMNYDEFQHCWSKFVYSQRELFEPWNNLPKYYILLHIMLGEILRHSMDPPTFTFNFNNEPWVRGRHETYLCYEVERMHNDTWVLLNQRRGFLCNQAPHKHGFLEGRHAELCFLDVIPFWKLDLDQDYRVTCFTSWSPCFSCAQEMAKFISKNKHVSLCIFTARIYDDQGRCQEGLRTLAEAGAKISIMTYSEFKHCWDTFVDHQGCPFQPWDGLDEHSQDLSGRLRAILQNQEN
APOBEC3A inh = blocks human APOBEC3A ssDNA deamination; P31941; recombinant A3A, FAM/TAMRA ssDNA deamination fluorescence; inhibition, % at 20 µM; actives 0.41% (n = 330,000); AID 493011;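 active means at least 40% inhibition at 20 µM here, with at most 30% in a related deaminase screen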
Target sequence (P31941 whole entry, looked up): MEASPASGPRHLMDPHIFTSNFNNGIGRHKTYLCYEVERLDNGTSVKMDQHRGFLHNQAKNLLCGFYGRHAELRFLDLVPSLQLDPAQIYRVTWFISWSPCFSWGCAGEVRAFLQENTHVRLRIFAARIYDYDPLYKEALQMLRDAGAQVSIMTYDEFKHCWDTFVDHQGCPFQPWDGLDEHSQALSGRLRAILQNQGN
PABP1 MLLE inh = inhibitors of microRNA-mediated deadenylation, human PABP1 MLLE binding. AID 588489. inhibition, % at 20 µM. P11940. GST-MLLE / FITC-PAM2 fluorescence polarization. actives 0.36% (n = 360,000); in the data active means inhibition above about 35%, passing the limit was not always enough
PHOSPHO1 block = blocks human PHOSPHO1 phosphatase activity | recombinant PHOSPHO1, absorbance phosphatase assay | inhibition, % at 13.3 µM | actives 1.1% (n = 290,000) | AID 1565; in the data active means inhibition above about 60%
PABP FP inh = PABP-poly(A) binding inhibition; P11940; PABP-poly(A) RNA binding, fluorescence polarization; calls only at 35 µM; actives 1% (n = 290,000); AID 2014;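 further: calls also rest on retests at 20 µM and on dose response follow-up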
Numbers stand for hits; i = inactive; ? = inconclusive; nt = no result shown; + = active, no number. Unless noted, how the calls were made is not given here.

SMILES	eIF4H inh	APOBEC3G inh	APOBEC3A inh	PABP1 MLLE inh	PHOSPHO1 block	PABP FP inh
S=C(Nc1ccc(Cl)cc1)c1sc(N2CCCCC2)nc1N1CCOCC1	79	i	i	i	i	+
C[C@@H](C(=O)Nc1cccc(S(=O)(=O)N2CCOCC2)c1)N1C(=O)C2CC=CCC2C1=O (some centres undefined)	i	i	i	i	i	i
COc1ccc(C2(CNS(=O)(=O)c3ccccc3)CCOCC2)cc1	i	i	i	i	64.3	i
COc1ccccc1N(CC(=O)NCc1ccco1)C(=O)CCC(=O)Nc1ccccn1	i	i	i	i	i	i
c1coc(-c2nn3c(-c4ccco4)nnc3s2)c1	95	i	i	i	84	+
COCCNC(=O)C1CCCN(C(=O)c2ccc(F)c(C)c2)CC1 (centres undefined)	nt	nt	nt	i	nt	nt
N#Cc1cc2c([nH]c1=S)CCCCCC2	i	i	i	38.1	93.4	i
Cn1ccc2c(N3c4ccccc4CCc4ccccc43)cc3c(c21)C1CCC3O1 (centres undefined)	nt	nt	nt	i	nt	nt
C=CCn1c(-c2ccoc2C)n[nH]c1=S	i	i	i	i	80.9	i
O=C(NCc1ccc(Cl)c(Cl)c1)c1cc(C2CCCCN2C(=O)CCc2ccccc2)on1 (centres undefined)	nt	nt	nt	i	nt	nt
CCn1c(SCc2nc3ccccc3[nH]2)nnc1-c1ccncc1	i	i	i	i	i	i
COc1ccc(/C=C/C(=O)OCC(=O)NCCC2=CCCCC2)cc1S(=O)(=O)N1CCOCC1	i	i	i	i	i	i
O=C(NCc1n[nH]c(=S)n1-c1ccc(Br)cc1)c1ccc(S(=O)(=O)N2CCOCC2)cc1	i	i	i	i	76.6	i
COc1cc(/C=C2\CCc3c2nc2ccccc2c3C(=O)O)cc(OC)c1OC	87	i	i	i	i	+
Cc1cc(NCCN2CCOCC2)n2c(nc3ccccc32)c1C#N	i	i	i	i	i	i
CCCSc1nc(C)cc(C)c1S(C)(=O)=O	4.7	i	i	i	i	+
COc1cc(S(=O)(=O)N2CCOCC2)cc(C(=O)OCC(=O)NCc2ccco2)c1OC	nt	i	i	i	nt	nt
O=C1/C(=C/c2ccc(Br)cc2)Oc2cc(O)ccc21	i	i	i	i	i	+
Cc1ccc(/C=N/Nc2cc(C)nc(NCc3ccccc3)n2)cc1	i	i	i	i	i	i
O=C(O)O	0.6	nt	nt	nt	i	i
CCCCN1C(=O)c2ccc(C(=O)OCC(=O)NCCc3ccc(S(N)(=O)=O)cc3)cc2C1=O	nt	i	i	i	nt	nt
COC(=O)/C=C1\S/C(=N/N=C/c2ccco2)NC1=O	61	i	i	i	i	+
O=C1/C(=C\c2ccco2)SC(=S)N1C1CCS(=O)(=O)C1 (centres undefined)	93.5	i	i	i	i	+
CSCCC(NC(N)=O)C(=O)Nc1ccc2ccccc2c1 (centres undefined)	i	i	i	i	i	i
CC1CCCN(C(=O)CSc2ncccn2)C1 (centres undefined)	i	i	i	i	i	i
SMILES	eIF4H inh	APOBEC3G inh	APOBEC3A inh	PABP1 MLLE inh	PHOSPHO1 block	PABP FP inh
Cc1ccc(NC(=O)CN(C)CC(=O)Nc2ccccc2C#N)cc1	+	i	i	i	i	i
Oc1c(Br)cc(Br)cc1C=Nc1cccnc1	i	i	i	39.2	i	i
CCOC(=O)CNC(=O)CSc1nc2cccnc2n1C	i	i	i	i	i	i
CSc1ncnc2c1ncn2CCCN1CCN(Cc2c(C)cc(C)cc2C)CC1	nt	nt	nt	i	nt	nt
Cc1ccc(OCC(=O)N2CCN(S(=O)(=O)c3ccccc3)CC2)c([N+](=O)[O-])n1	?	i	i	i	i	+
CN1CCN(C(=O)C(N)Cc2ccccc2)CC1 (centres undefined)	i	i	i	i	62.9	i
CSc1ncc(Cl)c(C(=O)Nc2cccnc2)n1	i	i	i	i	nt	i
Cc1nn(C(C)C(=O)N2CCc3ccccc32)c(C)c1[N+](=O)[O-] (centres undefined)	i	i	i	i	i	i
NC(=O)CC(NC(=O)c1cccc(Br)c1)c1ccc(N2CCN(c3ccccn3)CC2)c([N+](=O)[O-])c1 (centres undefined)	i	i	i	i	i	i
O=C1/C(=C/C=C/c2ccco2)SC(=S)N1NS(=O)(=O)c1ccccc1	89	i	i	i	i	+
CN1c2cccc3cccc(c23)N(C)C1(C)C	73.2	i	i	i	i	+
C=CCn1c(SCc2nc3ccccc3[nH]2)nnc1-c1ccccn1	i	i	i	i	i	i
C=CCn1c(-c2c[nH]c3ccccc23)n[nH]c1=S	i	i	i	i	101.1	i
O=C(COC(=O)/C=C/c1ccc(S(=O)(=O)N2CCOCC2)cc1)Nc1ccccc1F	nt	i	i	i	nt	nt
CC(=O)[C@H]1[C@@H]2C(=O)N(c3cccc(Cl)c3)C(=O)[C@@H]2[C@H]2c3ccccc3C=CN21	i	i	i	i	i	+
COc1ccc(OCCNC(=O)C2(C)CCN2Cc2ccc3ccccc3c2)cc1 (centres undefined)	nt	nt	nt	i	nt	nt
CC(=O)Nc1ccc2nc(SCC(=O)NCCOc3ccccc3)sc2c1	i	i	i	i	i	i
O=C(CNc1ccc2ccccc2c1)N/N=C/c1ccc([N+](=O)[O-])o1	i	i	i	i	i	i
N#CCC(=O)NCCCc1ccccc1	i	i	i	i	i	i
Cc1cc(C)nc(SCc2csc(N)n2)n1	i	i	i	i	83.5	i
CCCN(CCC)CCCNS(=O)(=O)c1ccc2c(c1)oc(=O)n2C	i	i	i	i	62	i
O=c1[nH]c2cc3c(cc2cc1CN(Cc1nnnn1CC1CCCO1)C1CCCC1)OCO3 (centres undefined)	i	i	i	64	i	+
O=C(CSc1ncn[nH]1)c1ccc(OC(F)F)cc1	i	i	i	i	i	i
O=C(COc1cccc2cccnc12)N1CCc2ccccc21	i	i	i	i	i	i
COc1cc(-c2noc(C)c2/C=C/c2ccc(C(=O)O)cc2)cc(OC)c1OC	100.4	i	i	i	i	+
SMILES	eIF4H inh	APOBEC3G inh	APOBEC3A inh	PABP1 MLLE inh	PHOSPHO1 block	PABP FP inh
CCN(CC)c1ccc(NC(=O)CCNS(=O)(=O)c2ccc3c(c2)CCC(=O)N3)c(C)c1	i	i	i	i	i	i
O=C(COc1ccccc1C(=O)NCC1CCCO1)Nc1ccc(Br)cc1 (centres undefined)	i	i	i	i	i	i
Cn1c(CCC(=O)O)nc2cc(S(=O)(=O)N3CCCCC3)ccc21	nt	i	i	39	nt	nt
C=CCn1c(SCCOc2ccc(OC)cc2)nnc1C(C)NC(=O)c1ccc(OC)cc1 (centres undefined)	i	i	i	i	i	i
CN(C1CCCCC1)S(=O)(=O)c1ccc(=S)[nH]c1	nt	i	i	58	nt	nt
O=C(CSc1nnc(-c2ccccc2)n1Cc1ccco1)NCc1ccc2c(c1)OCO2	i	i	i	i	60.0	i
Clc1ccc(OCCCCSc2ncccn2)cc1	i	i	i	38	i	i
